Consider eleven targets from the supplement of paper PMC10849652.

Holding throughout (assay): log2 fold change, soluble protein after heating vs DMSO (PISA); higher = thermal stabilisation; K562 lysate, 10 uM; active = over 0.2 and 3.5 SD of the protein, either way, in both replicates (recomputed)
Compound in one assay: O=C(O)c1ccc2c(c1)nc(Nc1cccc(Cl)c1)c1ccncc12 [silmitasertib]
The method, boiled down: (§1)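 Log-two fold change in thermal stability relative to solvent controls is reported from duplicates. For each sample, crude K562 extract from dounce-homogenised pellets in PBS pH 7.4 with 1 mM MgCl2, at 1 mg/mL protein, was treated with 10 μM compound for 30 min. Aliquots heated for 3 min across 48°C-58°C were pooled, brought to 0.5% NP-40 at 4°C and cleared at 21,000xg for 90 min. The supernatant was quantified by TMTpro 16plex LC-MS/MS with channel sums equalised.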

Compound in the next assay: O=C(CCCCCCC(=O)Nc1ccccc1)NO [vorinostat]
The method, boiled down: as §1

Compound in assay [1]: O=C1NC(=O)C(c2cnc3ccccn23)=C1c1cn2c3c(cc(F)cc13)CN(C(=O)N1CCCCC1)CC2
The method, boiled down: as §1

Compound in a further assay: c1cn2cc(-c3ccc4cn[nH]c4c3)nc(Nc3ccc(N4CCOCC4)cc3)c2n1 [entospletinib]
Put shortly:
as §1

Compound in assay [2]: NCC(=O)Nc1ccc(-n2nc(C(F)(F)F)cc2-c2ccc3c(ccc4ccccc43)c2)cc1
Put shortly: as §1

Of roughly 8,800 targets only a part is listed; those with a hit were picked by preference. About 0.5% of all pairs of compound and target were hits. Values without a mark were called inactive.

UniProt Q8TF64, sequence (Q8TF64 whole entry, looked up): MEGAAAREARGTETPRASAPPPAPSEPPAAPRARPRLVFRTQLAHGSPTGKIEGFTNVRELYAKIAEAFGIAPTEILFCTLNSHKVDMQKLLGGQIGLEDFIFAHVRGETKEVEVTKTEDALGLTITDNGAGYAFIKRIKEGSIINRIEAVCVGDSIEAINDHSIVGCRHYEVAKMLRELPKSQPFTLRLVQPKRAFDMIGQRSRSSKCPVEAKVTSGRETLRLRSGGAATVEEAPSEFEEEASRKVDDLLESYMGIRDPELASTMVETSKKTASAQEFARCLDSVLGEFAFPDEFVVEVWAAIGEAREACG
UniProt Q9P0K8, sequence (Q9P0K8 whole entry, looked up): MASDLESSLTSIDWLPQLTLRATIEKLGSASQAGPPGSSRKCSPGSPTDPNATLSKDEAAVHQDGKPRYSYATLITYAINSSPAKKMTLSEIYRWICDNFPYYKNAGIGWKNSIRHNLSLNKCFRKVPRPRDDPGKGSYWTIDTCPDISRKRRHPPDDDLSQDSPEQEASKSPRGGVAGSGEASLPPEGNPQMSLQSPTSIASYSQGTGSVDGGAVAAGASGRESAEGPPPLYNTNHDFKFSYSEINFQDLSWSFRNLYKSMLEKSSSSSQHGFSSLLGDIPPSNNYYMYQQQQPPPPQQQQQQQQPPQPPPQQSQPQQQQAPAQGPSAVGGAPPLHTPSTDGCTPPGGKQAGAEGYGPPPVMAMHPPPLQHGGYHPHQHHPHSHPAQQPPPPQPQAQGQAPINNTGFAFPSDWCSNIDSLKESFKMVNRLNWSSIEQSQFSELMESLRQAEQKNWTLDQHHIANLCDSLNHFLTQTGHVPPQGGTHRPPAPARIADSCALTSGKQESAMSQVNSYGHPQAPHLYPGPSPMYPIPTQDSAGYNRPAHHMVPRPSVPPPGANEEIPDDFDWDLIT
UniProt Q96PY5, sequence (Q96PY5 whole entry, looked up): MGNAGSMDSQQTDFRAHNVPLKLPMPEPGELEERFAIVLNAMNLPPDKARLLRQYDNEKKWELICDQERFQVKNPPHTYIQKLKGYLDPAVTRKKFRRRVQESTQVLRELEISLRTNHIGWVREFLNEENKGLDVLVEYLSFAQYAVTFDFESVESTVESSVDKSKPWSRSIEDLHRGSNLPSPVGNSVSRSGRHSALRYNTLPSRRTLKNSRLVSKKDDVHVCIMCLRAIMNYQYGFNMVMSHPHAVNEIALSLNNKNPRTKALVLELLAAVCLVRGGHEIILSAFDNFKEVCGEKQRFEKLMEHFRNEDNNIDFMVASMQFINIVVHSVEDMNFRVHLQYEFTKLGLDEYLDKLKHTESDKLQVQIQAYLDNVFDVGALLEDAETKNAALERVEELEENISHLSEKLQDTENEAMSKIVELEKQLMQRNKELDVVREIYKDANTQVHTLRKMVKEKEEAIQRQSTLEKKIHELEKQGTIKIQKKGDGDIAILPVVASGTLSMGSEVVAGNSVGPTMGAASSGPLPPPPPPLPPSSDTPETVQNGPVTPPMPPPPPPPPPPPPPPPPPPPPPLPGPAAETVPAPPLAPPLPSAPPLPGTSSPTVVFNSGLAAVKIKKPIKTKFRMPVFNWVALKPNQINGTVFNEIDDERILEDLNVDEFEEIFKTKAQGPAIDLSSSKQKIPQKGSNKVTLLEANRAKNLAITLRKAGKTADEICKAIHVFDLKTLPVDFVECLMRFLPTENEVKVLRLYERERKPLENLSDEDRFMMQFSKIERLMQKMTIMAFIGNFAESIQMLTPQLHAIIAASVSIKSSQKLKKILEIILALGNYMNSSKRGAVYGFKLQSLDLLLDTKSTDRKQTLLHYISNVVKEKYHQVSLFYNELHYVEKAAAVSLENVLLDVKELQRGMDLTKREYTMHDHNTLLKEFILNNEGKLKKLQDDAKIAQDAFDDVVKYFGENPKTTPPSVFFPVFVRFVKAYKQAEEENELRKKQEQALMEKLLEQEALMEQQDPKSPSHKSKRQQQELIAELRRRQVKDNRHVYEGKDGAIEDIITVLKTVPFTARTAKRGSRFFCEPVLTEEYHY
UniProt Q08426, sequence (Q08426 whole entry, looked up): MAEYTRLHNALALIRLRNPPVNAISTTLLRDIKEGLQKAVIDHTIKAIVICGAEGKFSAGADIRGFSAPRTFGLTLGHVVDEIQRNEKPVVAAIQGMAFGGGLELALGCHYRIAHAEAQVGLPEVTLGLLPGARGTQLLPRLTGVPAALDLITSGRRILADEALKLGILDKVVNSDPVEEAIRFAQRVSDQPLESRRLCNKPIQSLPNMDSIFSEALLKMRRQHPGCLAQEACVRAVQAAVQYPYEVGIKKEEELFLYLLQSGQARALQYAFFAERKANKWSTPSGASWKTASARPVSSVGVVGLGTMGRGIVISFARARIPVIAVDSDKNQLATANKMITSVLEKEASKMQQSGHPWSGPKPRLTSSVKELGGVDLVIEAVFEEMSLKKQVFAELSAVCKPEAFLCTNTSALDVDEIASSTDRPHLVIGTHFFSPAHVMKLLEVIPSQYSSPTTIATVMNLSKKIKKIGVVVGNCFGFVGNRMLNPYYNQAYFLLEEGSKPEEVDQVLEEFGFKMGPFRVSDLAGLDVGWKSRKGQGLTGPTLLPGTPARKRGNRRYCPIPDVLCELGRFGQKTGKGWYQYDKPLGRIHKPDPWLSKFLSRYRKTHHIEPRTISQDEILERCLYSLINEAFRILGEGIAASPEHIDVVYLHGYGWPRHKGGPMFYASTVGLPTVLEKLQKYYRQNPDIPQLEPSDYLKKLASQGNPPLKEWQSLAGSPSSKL
UniProt Q8N6R0, sequence (Q8N6R0 whole entry, looked up): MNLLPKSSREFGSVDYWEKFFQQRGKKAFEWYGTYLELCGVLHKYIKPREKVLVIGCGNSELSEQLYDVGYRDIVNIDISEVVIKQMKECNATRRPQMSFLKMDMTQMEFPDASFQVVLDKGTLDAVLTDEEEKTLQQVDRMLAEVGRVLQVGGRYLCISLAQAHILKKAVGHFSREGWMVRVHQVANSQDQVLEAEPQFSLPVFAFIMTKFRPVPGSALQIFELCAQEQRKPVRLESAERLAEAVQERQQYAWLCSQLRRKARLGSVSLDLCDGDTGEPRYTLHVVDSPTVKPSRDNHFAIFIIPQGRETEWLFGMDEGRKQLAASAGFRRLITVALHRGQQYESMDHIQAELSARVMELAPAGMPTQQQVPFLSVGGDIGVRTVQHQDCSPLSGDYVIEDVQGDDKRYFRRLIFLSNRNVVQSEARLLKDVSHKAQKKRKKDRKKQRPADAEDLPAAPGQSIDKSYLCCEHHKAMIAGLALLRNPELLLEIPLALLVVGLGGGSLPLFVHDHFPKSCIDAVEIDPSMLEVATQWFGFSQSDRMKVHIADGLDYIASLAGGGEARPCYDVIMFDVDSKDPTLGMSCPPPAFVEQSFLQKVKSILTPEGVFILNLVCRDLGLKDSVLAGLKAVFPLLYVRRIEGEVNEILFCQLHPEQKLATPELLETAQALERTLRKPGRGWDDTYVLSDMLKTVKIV
UniProt Q15723, sequence (Q15723 whole entry, looked up): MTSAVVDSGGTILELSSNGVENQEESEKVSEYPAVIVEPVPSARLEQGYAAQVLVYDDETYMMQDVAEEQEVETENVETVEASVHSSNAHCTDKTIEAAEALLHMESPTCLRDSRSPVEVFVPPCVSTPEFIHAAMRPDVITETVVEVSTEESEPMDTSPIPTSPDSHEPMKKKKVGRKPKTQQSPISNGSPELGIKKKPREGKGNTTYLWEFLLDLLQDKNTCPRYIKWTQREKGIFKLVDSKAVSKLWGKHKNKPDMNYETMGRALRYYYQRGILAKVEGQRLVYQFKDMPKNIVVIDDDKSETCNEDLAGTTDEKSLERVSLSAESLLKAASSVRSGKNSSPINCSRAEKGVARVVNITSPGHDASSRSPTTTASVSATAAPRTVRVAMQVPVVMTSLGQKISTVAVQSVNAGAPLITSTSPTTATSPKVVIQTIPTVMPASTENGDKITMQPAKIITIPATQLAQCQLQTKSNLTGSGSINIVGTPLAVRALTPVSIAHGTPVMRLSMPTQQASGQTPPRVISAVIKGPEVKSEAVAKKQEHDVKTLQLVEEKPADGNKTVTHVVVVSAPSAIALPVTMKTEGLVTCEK
UniProt O95718, sequence (O95718 whole entry, looked up): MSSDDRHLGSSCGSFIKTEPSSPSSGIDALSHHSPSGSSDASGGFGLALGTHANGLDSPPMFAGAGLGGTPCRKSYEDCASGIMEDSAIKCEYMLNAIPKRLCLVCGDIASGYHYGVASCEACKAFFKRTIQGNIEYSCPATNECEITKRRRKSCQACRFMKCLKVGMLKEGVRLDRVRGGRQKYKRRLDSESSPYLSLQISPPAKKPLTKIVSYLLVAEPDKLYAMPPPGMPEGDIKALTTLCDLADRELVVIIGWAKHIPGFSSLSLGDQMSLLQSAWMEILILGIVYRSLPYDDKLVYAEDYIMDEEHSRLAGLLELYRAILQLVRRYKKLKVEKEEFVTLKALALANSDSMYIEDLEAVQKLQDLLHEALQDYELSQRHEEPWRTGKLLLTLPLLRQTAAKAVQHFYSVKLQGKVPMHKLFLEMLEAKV

Turning to ESRRB isoform 1 (UniProt O95718), in the assay with silmitasertib, the log2 fold change was 0.087.
Take EHHADH (UniProt Q08426): the log2 fold change with vorinostat was 0.706 (active); in the assay with silmitasertib, -0.035; in assay [1] it was -0.048; in the assay with entospletinib, -0.013.
In the case of ELF2 (UniProt Q15723), the log2 fold change was 0.03 in assay [2]; -0.25 in the assay with vorinostat; 0 with silmitasertib; -0.011 in assay [1]; -0.03 with entospletinib.
EPB41, A0A2R8Y783: the log2 fold change in assay [2] was -0.071; with entospletinib, 0.393.
In the case of EIF2AK3 (UniProt Q9NZJ5), the log2 fold change with vorinostat was -0.142; in the assay with silmitasertib, 0.241.
With GIPC3 (UniProt Q8TF64), the log2 fold change is -0.336 with vorinostat, 0.044 with silmitasertib, -0.007 in assay [1] and -0.017 with entospletinib.
For the target GAMT (UniProt Q14353), the log2 fold change in assay [2] is -0.046; with vorinostat it was -0.423 (active); with silmitasertib, -0.008; in assay [1], -0.049; with entospletinib, -0.001.
Turning to EEF1AKNMT (UniProt Q8N6R0), the log2 fold change is -0.004 in assay [2]; -0.414 (active) in the assay with vorinostat; 0.076 with silmitasertib; -0.005 in assay [1]; 0.026 with entospletinib.
For the target DYRK1A isoform 2 (UniProt Q13627), the values for the log2 fold change (with vorinostat; with silmitasertib; in assay [1]) were -0.222, -0.035 and 0.002, respectively.
Taken in the same sequence, the figures for FMNL2 isoform 3 (UniProt Q96PY5) were -0.587 (active), -0.027 and 0.045.
Consider FOXJ2 (UniProt Q9P0K8), for which the log2 fold change with vorinostat is -0.208; in the assay with silmitasertib, -0.058; with entospletinib it was 0.033.
